In PubChem BioAssay (NCI):
Compounds without any hit were thinned out: in the full panel of roughly 79,000, 15% have a hit. Activity calls are given as the source filed them. Cut-off read from the data, not from the text of the source: active = growth inhibition above about 70%; inactive = the rest.

Columns and labels:
[1] = NCI Yeast Anticancer Drug Screen. Data for the rad50 strain (AID 155);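 note: 0% = growth of vehicle-only cultures of the same strain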; details: S. cerevisiae rad50 strain growth inhibition, active compounds read high
Method in brief: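 Cells are treated with compound, grown, and their growth is then scored against vehicle-only cultures of the same repair-deficient yeast strain.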

[2] = NCI Yeast Anticancer Drug Screen. Data for the mec2-1 strain (AID 157); details: S. cerevisiae mec2-1 strain, active compounds read high
Method in brief: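 mec2-1 yeast strain, carrying an alteration in DNA damage repair or cell cycle control, was exposed to compounds; growth inhibition was measured relative to vehicle-treated controls.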

[3] = NCI Yeast Anticancer Drug Screen. Data for the sgs1 mgt1 strain (AID 161);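 note: 0% = growth of cultures given vehicle only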; details: S. cerevisiae sgs1 mgt1 strain, active compounds read high
Method in brief: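 Percent growth inhibition was derived by comparing compound-exposed mutant yeast with vehicle-exposed cultures. The strain carries alterations in DNA damage repair.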

[4] = NCI Yeast Anticancer Drug Screen. Data for the cln2 rad14 strain (AID 165);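 note: 0% = growth equal to vehicle treated cultures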; details: S. cerevisiae cln2 rad14 strain, active compounds read high
Method in brief: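 Yeast carrying cln2 and rad14 alterations (cell cycle control and DNA damage repair) were exposed to compounds. Growth inhibition was measured against vehicle-treated controls.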

[5] = NCI Yeast Anticancer Drug Screen. Data for the bub3 strain (AID 167); details: S. cerevisiae bub3 mutant strain, active compounds read high
Method in brief: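 Part of a panel of yeast mutants defective in DNA damage repair or cell cycle regulation. Each strain is grown with compound, and inhibition is calculated relative to solvent-treated cultures.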

[6] = NCI Yeast Anticancer Drug Screen. Data for the mlh1 rad18 strain (AID 175); details: S. cerevisiae mlh1 rad18 strain growth inhibition, active compounds read high
Method in brief: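 Growth inhibition of the yeast strain was measured after compound exposure and expressed relative to vehicle-treated controls. The strain carries defined defects in DNA damage repair.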

[7] = at 5.0 µM (retest, dose inferred, filed as 0.5)
[8] = at 50.0 µM (retest, dose inferred, filed as 5.0)

Measured: growth inhibition

CCC(c1ccc(O)cc1)C(O)(CC)c1ccc(O)cc1 (configuration not stated)
inactive: [1]; [7] -6% | [1]; [8] -9% | [1]; at 50.0 µM 46.4% | [2]; [7] -10% | [2]; [8] -4% | [2]; at 50.0 µM 28.9% | [3]; [7] -3% | [3]; [8] 35% | [3]; at 50.0 µM 65.1% | [4]; [7] -24% | [4]; [8] -1% | [4]; at 50.0 µM 26.1% | [5]; [7] -11% | [5]; [8] -11% | [5]; at 50.0 µM 58.6% | [6]; [7] -26% | [6]; [8] -8% | [6]; at 50.0 µM 14.3%

CC1C[C@]2(C)C(=S)Nc3ccccc3[C@@H]2Nc2ccccc21 (some centres not stated)
active: [3]; [8] 74% | [5]; [8] 82%
inactive: [1]; [7] -1% | [1]; [8] 43% | [1]; at 50.0 µM 21.9% | [2]; [7] 8% | [2]; [8] 55% | [2]; at 50.0 µM 17.9% | [3]; [7] 23% | [3]; at 50.0 µM 48.8% | [4]; [7] 26% | [4]; [8] 60% | [4]; at 50.0 µM 19.8% | [5]; [7] 24% | [5]; at 50.0 µM 42.3% | [6]; [7] 6% | [6]; [8] 58% | [6]; at 50.0 µM 63.3%

NC(=S)C(=Nc1ccccc1F)Nc1ccccc1F
active: [1]; [8] 85% | [3]; [8] 70% | [5]; [8] 81% | [6]; [8] 87%
inactive: [1]; [7] 2% | [1]; at 50.0 µM 8.4% | [2]; [7] -8% | [2]; [8] 31% | [2]; at 50.0 µM -9.55% | [3]; [7] -10% | [3]; at 50.0 µM 61.6% | [4]; [7] -6% | [4]; [8] 35% | [4]; at 50.0 µM 5.55% | [5]; [7] -1% | [5]; at 50.0 µM 32.9% | [6]; [7] 20% | [6]; at 50.0 µM 66.2%

CC(=O)Oc1ccc(N=[N+]([O-])c2ccc(OC(C)=O)cc2)cc1
inactive: [1]; [7] 5% | [1]; [8] 12% | [1]; at 50.0 µM 1.95% | [2]; [7] 13% | [2]; [8] 40% | [2]; at 50.0 µM -2.6% | [3]; [7] 2% | [3]; [8] 19% | [3]; at 50.0 µM 45.6% | [4]; [7] 10% | [4]; [8] 23% | [4]; at 50.0 µM 18.4% | [5]; [7] -4% | [5]; [8] 2% | [5]; at 50.0 µM 14.7% | [6]; [7] -1% | [6]; [8] 5% | [6]; at 50.0 µM -13%

Oc1cc(-[n+]2ccccc2)c(O)c2ccccc12
active: [1]; [8] 82% | [3]; [8] 80% | [4]; [8] 71% | [5]; [8] 91% | [6]; [8] 83%
inactive: [1]; [7] 15% | [1]; at 50.0 µM -11.2% | [2]; [7] 9% | [2]; [8] 68% | [2]; at 50.0 µM 3.45% | [3]; [7] 5% | [3]; at 50.0 µM -5.35% | [4]; [7] 9% | [4]; at 50.0 µM 37.8% | [5]; [7] 21% | [5]; at 50.0 µM 6.3% | [6]; [7] 28% | [6]; at 50.0 µM 20.8%

CCOC(=O)CNC(=O)CNC(=O)CNC(c1ccccc1)(c1ccccc1)c1ccccc1
inactive: [1]; [7] -8% | [1]; [8] 56% | [1]; at 50.0 µM 66.5% | [2]; [7] 41% | [2]; [8] 69% | [2]; at 50.0 µM 60.3% | [3]; [7] -13% | [3]; at 50.0 µM 55.1% | [4]; [7] -10% | [4]; [8] 26% | [4]; at 50.0 µM 68.8% | [5]; [7] -1% | [5]; [8] 61% | [5]; at 50.0 µM 38.4% | [6]; [7] 15% | [6]; at 50.0 µM 63.7%
active: [3]; [8] 81% | [6]; [8] 83%

Cc1c(-c2ccccc2)ccnc1/C=N/NS(=O)(=O)c1ccccc1
active: [3]; at 50.0 µM 82%
inactive: [1]; [7] 0% | [1]; [8] -4% | [1]; at 50.0 µM 42% | [2]; [7] -1% | [2]; [8] 15% | [2]; at 50.0 µM 22.9% | [3]; [7] 4% | [3]; [8] 38% | [4]; [7] -3% | [4]; [8] -6% | [4]; at 50.0 µM 35.3% | [5]; [7] -8% | [5]; [8] -3% | [5]; at 50.0 µM 39.1% | [6]; [7] -3% | [6]; [8] 28% | [6]; at 50.0 µM 52.2%

CC[Si](CC)(CC)c1ccc(CCNCCS)s1
active: [1]; [8] 96% | [1]; at 50.0 µM 97.4% | [2]; [8] 99% | [2]; at 50.0 µM 98.7% | [3]; [8] 98% | [3]; at 50.0 µM 98.2% | [4]; [8] 97% | [4]; at 50.0 µM 98% | [5]; [8] 99% | [5]; at 50.0 µM 98.4% | [6]; [8] 97% | [6]; at 50.0 µM 98.3%
inactive: [1]; [7] -1% | [2]; [7] 32% | [3]; [7] 52% | [4]; [7] 8% | [5]; [7] 19% | [6]; [7] 49%

O=C(O)c1ccc(N=CC2CO2)cc1 (configuration not stated)
active: [4]; [7] 96% | [4]; [8] 99% | [5]; [7] 90% | [5]; [8] 98%
inactive: [1]; [7] 23% | [1]; [8] 11% | [1]; at 50.0 µM -2% | [2]; [7] 44% | [2]; [8] 64% | [2]; at 50.0 µM 0.45% | [3]; [7] 13% | [3]; [8] 10% | [3]; at 50.0 µM 7.05% | [4]; at 50.0 µM 21.8% | [5]; at 50.0 µM -10% | [6]; [7] 32% | [6]; [8] 22% | [6]; at 50.0 µM -3.15%
